# D2 ag-1: Beta-Arrestin HTS for Positive Allosteric Modulators of the Human D2 Dopamine Receptor: Agonists. DiscoveRx PathHunter D2 beta-arrestin, luminescence, 90 min; 100% = 57 uM dopamine signal. actives 0.084% (n = 360,000). activation, % (no concentration beside the values). D(2) dopamine receptor (Homo sapiens), P14416; in the data active means activation above about 40%; inconclusive means between about 15% and that limit
# Target sequence (P14416 whole entry, looked up): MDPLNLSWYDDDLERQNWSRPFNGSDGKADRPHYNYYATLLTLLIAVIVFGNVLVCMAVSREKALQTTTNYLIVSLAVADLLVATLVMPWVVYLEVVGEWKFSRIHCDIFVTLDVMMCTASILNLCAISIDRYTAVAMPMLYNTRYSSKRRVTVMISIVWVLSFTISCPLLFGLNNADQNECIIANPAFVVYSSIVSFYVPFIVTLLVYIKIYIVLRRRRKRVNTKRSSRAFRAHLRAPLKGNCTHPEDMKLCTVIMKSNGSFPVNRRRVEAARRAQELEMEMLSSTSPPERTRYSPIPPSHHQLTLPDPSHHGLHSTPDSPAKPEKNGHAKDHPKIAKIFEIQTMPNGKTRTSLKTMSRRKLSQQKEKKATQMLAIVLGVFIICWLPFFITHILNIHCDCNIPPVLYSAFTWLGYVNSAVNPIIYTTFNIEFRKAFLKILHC
#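 DiscoveRx PathHunter D2 beta-arrestin cells (2,100/well) attached overnight, then compound-stimulated 90 min at 37 C in HBSS/10 mM HEPES/0.1% Tween-20 buffer; beta-galactosidase complementation read by luminescence after 1 h at ambient temperature. Dopamine 57 uM final (EC100) as control.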
# D2 antagonist: HTS Assay for Allosteric Antagonists of the Human D2 Dopamine Receptor: Primary Screen for Antagonists | HEK293 TREx D2 cells, calcium flux, dopamine EC80 | inhibition, % at 10 µM | AID 485344, 2010 | D(2) dopamine receptor (Homo sapiens), P14416 | actives 2% (n = 340,000); in the data active means inhibition above about 30%; inactive means below that, where a call was filed; further: 0% is about no effect
#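 Tetracycline-induced HEK293 T-REx cells expressing D2 force-coupled to calcium signalling were dye-loaded, exposed to compound for 180 s, then challenged with an EC80 of dopamine; calcium flux was followed kinetically for a further 180 s.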
# D2 PAM-1: Beta-Arrestin HTS for Positive Allosteric Modulators of the Human D2 Dopamine Receptor: Potentiators | D(2) dopamine receptor (Homo sapiens), P14416 | DiscoveRx D2 beta-arrestin cells, luminescence, 90 min; 100% = 57 uM dopamine signal | potentiation, % (concentration not given with the values) | actives 0.23% (n = 360,000) | AID 624464, 2012; in the data active means potentiation above about 50%; inconclusive means mostly about 30% to 49%
#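 PathHunter beta-arrestin assay in DiscoveRx D2 cells. Compounds were added with an EC20 of dopamine (50 nM final) for 90 min at 37 deg C. Luminescence was read 1 h after detection reagent, with 57 uM dopamine as the EC100 control.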
# D2 ag-2: HTS Assay for Allosteric Agonists of the Human D2 Dopamine Receptor: Primary Screen for Agonists; D(2) dopamine receptor (Homo sapiens), P14416; HEK293 T-REx D2 cells, calcium flux agonist mode; activation, % at 2 µM; actives 0.53% (n = 340,000); AID 485358, 2010;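 active means activation over 3 SD above normal in the single-dose calcium agonist read, cut at about 30% in these data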; further: 0% is about no effect
#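 In this primary screen, compounds producing a positive calcium signal within 180 s of addition to tetracycline-induced, force-coupled HEK293 Trex D2 cells are flagged; cells are dye-loaded with a no-wash calcium kit beforehand.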
# LDHA block: qHTS assay for inhibitors of human lactate dehydrogenase; purified LDHA, NADH/diaphorase-resazurin fluorescence; hits give low values; L-lactate dehydrogenase A chain (Homo sapiens), P00338; activity change, % (values are at about 110 or 230 µM); actives 0.15% (n = 480,000); AID 1347041, 2019; in the data active means activity change below about -30%; inconclusive means mostly about -25% to -30%;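 further: plate controls were DMSO wells for no effect and wells without enzyme for full effect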
#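 Human LDH5 at 2 nM final in Tris HCl pH 7.4 with 0.06 mM NADH and 0.2 mM pyruvate, reacted 5 minutes at room temperature. Remaining NADH coupled via diaphorase/resazurin; resorufin fluorescence read at 0 and 20 minutes, normalized to enzyme-free and DMSO wells.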
# D2 PAM-2: HTS Assay for Positive Allosteric Modulators of the Human D2 Dopamine Receptor: Primary Screen for Potentiators; D(2) dopamine receptor (Homo sapiens), P14416; HEK293 T-REx D2, calcium flux, EC20 dopamine potentiation; potentiation, % at 10 µM; actives 0.34% (n = 340,000);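 active means potentiation over 3 SD above the plate norm, cut at about 30% in these data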; further: 0% is about no effect
#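 Cells plated with tetracycline inducer and held overnight at 30 C; calcium dye loaded 30–90 min at room temperature; baseline taken, compound added and read 180 s; EC20 dopamine then added and read 180 s.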
# D3 arrestin ag: qHTS of D3 Dopamine Receptor Agonist: D3 Dopamine Receptor B-arrestin Agonist Confirmatory Assay | shares compounds with D2 ag-2 | DiscoveRx D3 beta-arrestin cells, luminescence, 90 min | Potency, µM (highest dose often 76.9 µM), for the others: at the top dose activation, hits mostly activators | actives 4% (n = 2,300);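 further: potency means the concentration at half of the fitted maximal effect; 100% = dopamine control response; nearly all actives have a fitted effect of over 70% in size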
# D2 ag-3: qHTS of D3 Dopamine Receptor Agonist: D2 Dopamine Receptor B-arrestin Agonist Counterscreen. shares compounds with D2 ag-2. DiscoveRx PathHunter D2 beta-arrestin, luminescence, 90 min; response scale: percent relative to full dopamine signal. Potency, µM (top dose mostly 76.9 µM), for inactives: at the top dose activation, actives largely listed as activators. actives 5.9% (n = 2,300). AID 720507, 2013; further: potency means the concentration at half of the fitted maximal effect; % of control where 0% means no effect; nearly all actives have a fitted effect of over 70% in size
# The depositor's hits bear a star; u = inconclusive; x = no result shown. The list is not random: actives were taken first. Their share in the collection is about 2.1%. Unless noted, the call rests on the fitted dose curve; in most records, active means well fitted activation curve with a large enough effect; inconclusive means small, poorly fitted or top-dose-only effect; inactive means flat fitted curve, though single readings scatter.
SMILES,D2 ag-1,D2 antagonist,D2 PAM-1,D2 ag-2,LDHA block,D2 PAM-2,D3 arrestin ag,D2 ag-3
Cc1cc(C)c(NC(=O)CN2CCN(c3ccccn3)CC2)c(C)c1,8,21,-4,21,-3,-4,4%,9%
COc1ccc(N2C(=O)C(C)CS2(=O)=O)cc1S(=O)(=O)Nc1ccc(Cl)cc1 (stereo not drawn),x,x,x,x,-3,x,x,x
O=C(NC(=S)N1CCN(C/C=C/c2ccccc2)CC1)c1ccco1,-5,9,-15,48*,-6,-18,1%,-2%
COc1cc(/C=N/NC(=O)c2ccc(CN3c4cccc5cccc(c45)S3(=O)=O)cc2)cc(OC)c1O,7,-4,0,1,4,2,x,x
COc1ccc(C2c3ccc4ccccc4c3Oc3ncn(CCCO)c(=N)c32)cc1OC (stereo not drawn),-1,x,-4,x,-1,x,2%,4%
CC(OC(=O)C1CCCC1)C(=O)Nc1ncc(Cl)cc1Cl (stereo not drawn),2,-6,-1,0,-7,4,-3%,-2%
Cc1cc(C)c(OCC(O)CN2CCN(c3ccccn3)CC2)c(C)c1 (stereo not drawn),48*,78*,u,79*,0,-26,0.079µM*,10µM*
COc1cccc(/C=N/NC(=S)Nc2cccc(S(=O)(=O)N(C)C)c2)c1,-1,1,-5,2,0,-11,x,x
Cc1[nH]c2ccccc2c1NC(=O)CN1CCN(C(=O)c2ccco2)CC1,54*,61*,u,87*,1,-22,1%,u
COc1ccc(N=Cc2c(O)c3ccccc3n2C(C)=O)cc1,-5,x,-18,x,4,x,x,x
CCCC(=O)Nc1ccc(NC(=O)c2ccccc2)nc1,-3,-5,-3,1,-10,-9,x,x
CCCS(=O)(=O)NCc1nnnn1-c1ccc(OCC)cc1,x,x,x,x,8,x,x,x
CCC(C)Nc1nc(-c2cccc(OC)c2O)nc2ccccc12 (stereo not drawn),2,9,u,5,8,-7,6%,13%
COc1ccc(C(=O)/C(=C/c2ccc(C)o2)c2nc3ccccc3o2)cc1OC,x,x,x,x,9,x,x,x
Cc1ccc(CN2CCN(c3ccccn3)CC2)s1,65*,94*,68*,-2,-21,12,u,0.16µM*
COc1ccc(-c2csc(NC3CC3)n2)cc1OC,x,x,x,x,-4,x,x,x
COCCNC(=O)C(=O)N1CCN(c2nc(C(C)C)c3c(c2C#N)CCCC3)CC1,x,x,x,x,1,x,x,x
Cc1ccc2oc(C(=O)Nc3onc4c3CC(C)CC4)cc(=O)c2c1 (stereo not drawn),x,x,x,x,6,x,x,x
OC(c1cc(-c2ccc(C(F)(F)F)cc2)nc(C(F)(F)F)c1)C1CCCCN1 (stereo not drawn),u,-6,-43,10,4,-3,u,u
COc1ccc(Cl)cc1NC(=O)CSc1nc(N2CCOCC2)nc(N2CCOCC2)n1,1,17,-5,0,-6,6,x,x
O=C(Nc1ccc(F)cc1Cl)c1nc2ccccc2nc1N1CCCCC1,x,x,x,x,-3,x,x,x
Cc1cc(-c2csc(N3CCN(C)CC3)n2)c(C)n1NC(=O)c1nn(C)c(=O)c2ccccc12,x,x,x,x,1,x,x,x
Cc1nc2cc(NC(=O)c3ccc(C(C)C)cc3)ccc2o1,x,x,x,x,3,x,x,x
CC1(OC(=O)C2CCCC2)C(=O)C=C2C=C(c3ccsc3)N(C3CC3)C=C2C1=O (stereo not drawn),7,-3,0,-1,15,6,x,x
CCOc1ccc(NC(=O)CSC2=C(C#N)C(c3ccc(Cl)cc3)C3=C(CCCC3=O)N2)cc1 (stereo not drawn),x,x,x,x,-5,x,x,x
SMILES,D2 ag-1,D2 antagonist,D2 PAM-1,D2 ag-2,LDHA block,D2 PAM-2,D3 arrestin ag,D2 ag-3
Cc1c2c(cc3c4c(c(=O)oc13)CCCC4)C(O)CC(C)(C)O2 (stereo not drawn),x,x,x,x,9,x,x,x
CCCC(c1nnnn1Cc1ccc(OC)cc1)N1CCN(c2ccccc2)CC1 (stereo not drawn),u,8,-5,45*,1,-10,-5%,u
COc1ccc(-c2c(C#Cc3ccsc3)c3cc(-c4ccc5c(c4)OCO5)ccc3n2C)cc1,-1,4,-3,1,-6,-1,0%,-1%
O=[N+]([O-])c1cccc2nc(/C=C/c3ccc(O)cc3)ccc12,x,x,x,x,4,x,x,x
O=C(C[n+]1cc(-c2ccccc2)n2c1CCC2)N1c2ccccc2Sc2ccccc21,0,37*,-24,64*,-8,-29,1%,12%
O=C(CN1CCN(c2ccccn2)CC1)NC1CCCC1,7,9,-8,24,2,-9,-13%,11%
COc1ccc(NC(=O)CN2CCN(c3ccccc3)CC2)cc1,-1,50*,-8,54*,-1,-23,9%,14%
COc1ccc(NC(=O)CSC2=C(C#N)C(c3ccc(Cl)cc3)C(C(C)=O)=C(C)N2)cc1 (stereo not drawn),x,x,x,x,12,x,x,x
Cc1ccc(-c2c(NC(=O)c3ccco3)oc3ccc(Cl)cc3c2=O)cc1,x,x,x,x,9,x,x,x
O=C(CSc1nnc(-c2cccc(Br)c2)o1)N1CCOCC1,-1,13,5,0,-1,2,-4%,3%
COc1cc(O)c(C(CCN2CCN(c3ccccc3)CC2)c2ccc3c(c2)OCO3)c(OC)c1 (stereo not drawn),1,75*,-19,25,2,-24,-5%,5%
C[C@]12CCC(O)CC1CCC1C2CC[C@]2(C)C(c3cc(C(F)(F)F)n[nH]3)CCC12 (stereo partly drawn),-3,44*,5,16,2,11,u,u
COc1ccccc1-c1nc(S(=O)(=O)c2ccc3c(c2)OCCO3)c(NC(C)C)o1,x,x,x,x,2,x,x,x
CCC(=O)Nc1ccc(S(=O)(=O)NCCn2nc(-c3ccc(Cl)cc3)ccc2=O)cc1,x,x,x,x,2,x,x,x
Cc1ccc(CN2CCN(CCCc3ccccc3)CC2CCO)cc1 (stereo not drawn),-1,49*,-23,53*,-12,-30,-2%,3%

# Compound activity (PubChem)
